Measured values as given in the supplement of paper PMC10849652.
The full data set covers some 7,900 targets. This sample favours those with a hit. About 0.6% of all pairs of compound and target were hits.

Experiments:
Assay in all cases: log2 fold change, soluble protein after heating vs DMSO (PISA); higher = thermal stabilisation; K562 cells, 10 uM, 30 min; active = over 0.2 and 3.5 SD of the protein, either way, in both replicates (recomputed)
[1] = compound: CC[C@@H]1C(=O)N(C)c2cnc(Nc3ccc(C(=O)NC4CCN(C)CC4)cc3OC)nc2N1C1CCCC1
Summary of the method: (§1)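 For each measurement, 10 μM compound was applied for 30 min to K562 cells at 2×10^6 cells/mL. Aliquots were heated for 3 min across 48°C-58°C, pooled, and extracted in PBS with 0.5% NP-40 at 4°C; the supernatant after 21,000xg for 90 min was soluble protein. This was quantified by TMTpro 16plex LC-MS/MS with channel sums equalised, and thermal stability was reported relative to control samples from duplicates, on a log2 fold-change scale.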

volasertib = compound: CC[C@@H]1C(=O)N(C)c2cnc(Nc3ccc(C(=O)N[C@H]4CC[C@H](N5CCN(CC6CC6)CC5)CC4)cc3OC)nc2N1C(C)C [volasertib]
Summary of the method: as §1

[2] = compound: CC[C@H](C)N1C=C(C2=C(C=C(C=C21)C3=CN=C(C=C3)N4CCNCC4)C(=O)NCC5=C(C=C(NC5=O)C)C)C
Summary of the method: as §1

epoxomicin = compound: CC[C@H](C)[C@@H](C(=O)N[C@@H]([C@@H](C)O)C(=O)N[C@@H](CC(C)C)C(=O)[C@]1(CO1)C)NC(=O)[C@H]([C@@H](C)CC)N(C)C(=O)C [epoxomicin]
Summary of the method: as §1

[3] = compound: CCn1c(C(=O)N(C2CC2)C2CC2)cc2c3c(ncn3C)c(Nc3cc(C)n(C)n3)nc21
Summary of the method: as §1

[4] = compound: CCn1cc(-c2ccnc3[nH]c(-c4cccc(CN(C)C)c4)cc23)c(-c2ccc(NC(=O)N(C)C)cc2)n1
Summary of the method: as §1

[5] = compound: CN(C)CC(=O)Nc1ccc2[nH]c(=O)c3ccccc3c2c1
Summary of the method: as §1

rosiglitazone = compound: CN(CCOC1=CC=C(C=C1)C[C@H]2C(=O)NC(=O)S2)C3=CC=CC=N3 (racemic) [rosiglitazone]
Summary of the method: as §1

[6] = compound: CN1C2=C(C3=C1C(=O)N(N=C3)CC4=CC(=CC=C4)N)SC(=C2)S(=O)C
Summary of the method: as §1

[7] = compound: CN1CCC(CNc2ccc3ncc(-c4cccc(OC(F)(F)F)c4)n3n2)CC1
Summary of the method: as §1

saracatinib = compound: CN1CCN(CCOc2cc(OC3CCOCC3)c3c(Nc4c(Cl)ccc5c4OCO5)ncnc3c2)CC1 [saracatinib]
Summary of the method: as §1

sotrastaurin = compound: CN1CCN(c2nc(C3=C(c4c[nH]c5ccccc45)C(=O)NC3=O)c3ccccc3n2)CC1 [sotrastaurin]
Summary of the method: as §1

alvocidib = compound: CN1CC[C@H](c2c(O)cc(O)c3c(=O)cc(-c4ccccc4Cl)oc23)[C@H](O)C1 [alvocidib]
Summary of the method: as §1

Tubastatin A = compound: CN1CCc2c(c3ccccc3n2Cc2ccc(C(=O)NO)cc2)C1 [Tubastatin A]
Summary of the method: as §1

[8] = compound: CNC(=O)C1=CC=CC=C1NC2=NC(=NC=C2Cl)NC3=C(C=C(C=C3)N4CCOCC4)OC
Summary of the method: as §1

defactinib = compound: CNC(=O)c1ccc(Nc2ncc(C(F)(F)F)c(NCc3nccnc3N(C)S(C)(=O)=O)n2)cc1 [defactinib]
Summary of the method: as §1

rucaparib = compound: CNCc1ccc(-c2[nH]c3cc(F)cc4c3c2CCNC4=O)cc1 [rucaparib]
Summary of the method: as §1

[9] = compound: CNc1nc(-c2ccc3c(N)n[nH]c3c2)cc(N2C[C@@H](C(=O)NC3CCCCC3)CC[C@H]2C)n1
Summary of the method: as §1

encorafenib = compound: COC(=O)N[C@@H](C)CNc1nccc(-c2cn(C(C)C)nc2-c2cc(Cl)cc(NS(C)(=O)=O)c2F)n1 [encorafenib]
Summary of the method: as §1

[10] = compound: COC(=O)[C@H](CCSC)NC(=O)C1=C(C=C(C=C1)NC[C@H](CS)N)C2=CC=CC=C2
Summary of the method: as §1

Measured: log2 fold change

UQCR10 (UniProt Q9UDW1)
inactive: [1] 0.093 | volasertib -0.102 | [2] -0.031 | epoxomicin 0.005 | [3] 0.088 | [4] -0.112 | [5] 0.008 | rosiglitazone 0.017 | [6] -0.016 | [7] 0.177 | saracatinib 0.001 | sotrastaurin 0.121 | alvocidib -0.024 | Tubastatin A -0.103 | [8] 0.018 | defactinib 0.039 | rucaparib -0.063 | [9] 0.018 | encorafenib 0.001 | [10] -0.031

WDR46 (UniProt O15213)
Chain of UniProt O15213 (O15213 whole entry, looked up): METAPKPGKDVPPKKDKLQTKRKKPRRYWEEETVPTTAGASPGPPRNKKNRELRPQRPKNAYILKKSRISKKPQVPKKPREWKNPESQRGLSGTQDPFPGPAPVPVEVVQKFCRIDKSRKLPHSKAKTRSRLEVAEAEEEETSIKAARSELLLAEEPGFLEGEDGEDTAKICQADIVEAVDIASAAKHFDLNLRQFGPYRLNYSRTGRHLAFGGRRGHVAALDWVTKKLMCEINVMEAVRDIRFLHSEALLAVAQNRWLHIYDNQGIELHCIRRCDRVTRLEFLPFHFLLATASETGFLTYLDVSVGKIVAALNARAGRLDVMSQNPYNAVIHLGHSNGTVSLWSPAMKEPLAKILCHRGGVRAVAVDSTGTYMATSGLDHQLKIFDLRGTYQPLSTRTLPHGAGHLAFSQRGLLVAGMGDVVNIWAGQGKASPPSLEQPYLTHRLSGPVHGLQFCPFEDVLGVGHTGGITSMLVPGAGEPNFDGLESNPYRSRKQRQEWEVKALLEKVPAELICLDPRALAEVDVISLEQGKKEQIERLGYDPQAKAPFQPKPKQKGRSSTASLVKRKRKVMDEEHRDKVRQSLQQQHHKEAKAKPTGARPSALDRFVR
inactive: [1] 0.195 | volasertib 0.073 | [2] -0.085 | epoxomicin -0.417 | [3] 0.008 | [4] 0.288 | [5] -0.2 | rosiglitazone -0.077 | [6] 0.311 | [7] 0.389 | saracatinib -0.095 | sotrastaurin 0.003 | alvocidib 0.387 | Tubastatin A 0.101 | [8] 0.101 | defactinib 0.39 | rucaparib 0.289 | [9] 0.084 | encorafenib 0.128 | [10] -0.015

UFL1 (UniProt O94874)
Chain of UniProt O94874 (O94874 whole entry, looked up): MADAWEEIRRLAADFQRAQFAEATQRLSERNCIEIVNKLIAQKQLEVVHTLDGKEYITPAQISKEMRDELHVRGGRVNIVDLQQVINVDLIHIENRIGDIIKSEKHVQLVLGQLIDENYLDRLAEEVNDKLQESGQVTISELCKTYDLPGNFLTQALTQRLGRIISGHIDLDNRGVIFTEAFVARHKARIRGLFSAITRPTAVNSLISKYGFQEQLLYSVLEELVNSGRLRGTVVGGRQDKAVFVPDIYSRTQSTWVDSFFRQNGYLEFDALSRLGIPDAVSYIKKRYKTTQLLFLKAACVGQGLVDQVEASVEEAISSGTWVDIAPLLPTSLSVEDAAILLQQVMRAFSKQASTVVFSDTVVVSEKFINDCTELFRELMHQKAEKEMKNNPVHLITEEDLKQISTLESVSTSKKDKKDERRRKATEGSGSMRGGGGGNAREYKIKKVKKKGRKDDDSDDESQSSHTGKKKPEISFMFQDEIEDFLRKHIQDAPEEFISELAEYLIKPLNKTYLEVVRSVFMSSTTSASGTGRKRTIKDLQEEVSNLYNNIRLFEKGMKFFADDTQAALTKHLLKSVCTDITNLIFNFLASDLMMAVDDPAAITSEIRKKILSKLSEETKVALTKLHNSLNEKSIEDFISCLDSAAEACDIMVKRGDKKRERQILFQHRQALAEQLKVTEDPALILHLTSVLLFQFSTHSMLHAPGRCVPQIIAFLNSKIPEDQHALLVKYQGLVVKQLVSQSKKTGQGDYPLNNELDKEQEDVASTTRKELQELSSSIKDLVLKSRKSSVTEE
active: volasertib -0.351
inactive: [1] -0.063 | [2] 0.086 | epoxomicin 0.004 | [3] -0.06 | [4] -0.023 | [5] 0.054 | rosiglitazone 0.06 | [6] 0.04 | [7] -0.089 | saracatinib -0.033 | sotrastaurin -0.035 | alvocidib 0.027 | Tubastatin A 0.076 | [8] 0.018 | defactinib -0.045 | rucaparib 0.1 | [9] 0 | encorafenib 0.121 | [10] -0.119

TPM2 (UniProt P07951)
Chain of UniProt P07951 (P07951 whole entry, looked up): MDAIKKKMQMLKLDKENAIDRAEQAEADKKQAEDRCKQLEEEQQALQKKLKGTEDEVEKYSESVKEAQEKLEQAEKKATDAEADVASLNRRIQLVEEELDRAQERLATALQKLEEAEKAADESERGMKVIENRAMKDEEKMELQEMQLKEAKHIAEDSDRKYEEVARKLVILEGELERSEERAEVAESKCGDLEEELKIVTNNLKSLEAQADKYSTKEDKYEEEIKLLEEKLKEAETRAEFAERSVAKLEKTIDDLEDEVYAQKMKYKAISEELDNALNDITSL
inactive: [1] -0.07 | volasertib 0.173 | [2] 0.069 | epoxomicin 0.287 | [3] 0.023 | [4] -0.04 | [5] -0.057 | rosiglitazone -0.024 | [6] -0.023 | [7] 0.118 | saracatinib 0.177 | sotrastaurin -0.033 | alvocidib -0.078 | Tubastatin A -0.012 | [8] 0.004 | defactinib 0.042 | rucaparib -0.027 | [9] -0.026 | encorafenib -0.006 | [10] 0.102

UBE3D (UniProt Q7Z6J8)
Chain of UniProt Q7Z6J8 (Q7Z6J8 whole entry, looked up): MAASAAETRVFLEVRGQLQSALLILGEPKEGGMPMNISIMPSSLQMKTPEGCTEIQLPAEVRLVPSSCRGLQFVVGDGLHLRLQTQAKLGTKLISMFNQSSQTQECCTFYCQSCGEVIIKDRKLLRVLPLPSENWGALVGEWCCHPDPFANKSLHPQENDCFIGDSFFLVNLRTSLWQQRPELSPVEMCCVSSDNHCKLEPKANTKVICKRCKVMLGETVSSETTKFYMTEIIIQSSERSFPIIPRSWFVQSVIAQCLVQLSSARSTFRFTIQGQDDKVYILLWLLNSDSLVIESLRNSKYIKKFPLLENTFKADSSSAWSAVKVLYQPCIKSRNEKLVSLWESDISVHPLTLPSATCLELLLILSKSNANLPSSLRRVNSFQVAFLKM
inactive: [1] -0.033 | volasertib -0.053 | [2] 0.012 | epoxomicin 0.031 | [3] 0.063 | [4] -0.023 | [5] -0.004 | rosiglitazone 0.003 | [6] -0.051 | [7] -0.016 | saracatinib 0.027 | sotrastaurin -0.007 | alvocidib -0.059 | Tubastatin A -0.043 | [8] -0.058 | defactinib -0.003 | rucaparib 0.161 | [9] -0.064 | encorafenib 0.005 | [10] -0.108

TNPO2 (UniProt O14787)
Chain of UniProt O14787 (O14787 whole entry, looked up): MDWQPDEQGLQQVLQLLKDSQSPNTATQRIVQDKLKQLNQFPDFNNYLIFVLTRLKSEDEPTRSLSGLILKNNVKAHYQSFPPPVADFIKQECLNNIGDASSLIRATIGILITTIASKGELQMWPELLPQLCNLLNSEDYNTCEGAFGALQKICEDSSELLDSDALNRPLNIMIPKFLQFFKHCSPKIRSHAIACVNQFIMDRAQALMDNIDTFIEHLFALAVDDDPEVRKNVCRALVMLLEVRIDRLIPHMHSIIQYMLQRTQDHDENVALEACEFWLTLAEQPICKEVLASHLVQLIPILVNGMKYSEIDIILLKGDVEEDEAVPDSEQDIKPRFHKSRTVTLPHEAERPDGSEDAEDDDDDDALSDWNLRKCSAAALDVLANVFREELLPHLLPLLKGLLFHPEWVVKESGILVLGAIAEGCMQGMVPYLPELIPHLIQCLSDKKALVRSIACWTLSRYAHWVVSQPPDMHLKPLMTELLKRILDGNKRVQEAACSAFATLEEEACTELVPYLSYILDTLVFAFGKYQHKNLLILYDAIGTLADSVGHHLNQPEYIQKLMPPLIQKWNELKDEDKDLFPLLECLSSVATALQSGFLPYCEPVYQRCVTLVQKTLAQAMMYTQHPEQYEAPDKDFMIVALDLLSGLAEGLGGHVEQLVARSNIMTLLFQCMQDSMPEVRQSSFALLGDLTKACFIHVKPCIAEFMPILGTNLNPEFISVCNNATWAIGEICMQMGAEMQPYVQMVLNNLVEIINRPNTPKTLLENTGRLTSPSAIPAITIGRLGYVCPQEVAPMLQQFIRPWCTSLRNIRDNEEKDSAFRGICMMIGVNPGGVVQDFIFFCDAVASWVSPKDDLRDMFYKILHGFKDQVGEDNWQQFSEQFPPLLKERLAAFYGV
inactive: [1] -0.176 | [2] 0.106 | epoxomicin 0.029 | [3] -0.031 | [4] -0.027 | [5] 0.111 | rosiglitazone 0.068 | [6] 0.016 | [7] 0.06 | saracatinib 0.066 | sotrastaurin -0.055 | alvocidib -0.188 | Tubastatin A 0.03 | [8] 0.013 | defactinib -0.188 | rucaparib -0.051 | [9] 0.054 | encorafenib 0.133 | [10] -0.079
active: volasertib -0.36

VPS16 (UniProt Q9H269)
Chain of UniProt Q9H269 (Q9H269 whole entry, looked up): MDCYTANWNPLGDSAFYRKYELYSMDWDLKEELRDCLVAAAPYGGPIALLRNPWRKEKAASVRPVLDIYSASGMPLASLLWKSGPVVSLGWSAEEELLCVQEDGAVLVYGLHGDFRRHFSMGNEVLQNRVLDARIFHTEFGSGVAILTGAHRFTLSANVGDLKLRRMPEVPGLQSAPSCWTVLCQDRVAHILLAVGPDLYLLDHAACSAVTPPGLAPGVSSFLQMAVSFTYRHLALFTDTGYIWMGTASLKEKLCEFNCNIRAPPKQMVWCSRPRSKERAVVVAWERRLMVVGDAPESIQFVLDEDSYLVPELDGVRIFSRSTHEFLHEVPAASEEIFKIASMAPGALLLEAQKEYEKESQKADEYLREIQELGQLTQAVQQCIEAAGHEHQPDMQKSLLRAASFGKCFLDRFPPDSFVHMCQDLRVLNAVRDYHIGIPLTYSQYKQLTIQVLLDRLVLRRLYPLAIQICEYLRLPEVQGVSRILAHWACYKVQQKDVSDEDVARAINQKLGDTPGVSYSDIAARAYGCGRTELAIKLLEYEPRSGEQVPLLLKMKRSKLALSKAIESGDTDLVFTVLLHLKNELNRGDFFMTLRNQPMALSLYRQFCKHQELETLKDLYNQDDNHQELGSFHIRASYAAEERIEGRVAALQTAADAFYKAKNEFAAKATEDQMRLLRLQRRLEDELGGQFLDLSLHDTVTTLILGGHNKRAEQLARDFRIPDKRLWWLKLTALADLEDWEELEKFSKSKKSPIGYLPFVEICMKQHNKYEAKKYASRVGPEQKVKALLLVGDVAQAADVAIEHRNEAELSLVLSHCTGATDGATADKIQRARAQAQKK
inactive: [1] -0.244 | [2] 0.042 | epoxomicin 0.045 | [3] 0.003 | [4] -0.072 | [5] 0.083 | rosiglitazone 0.113 | [6] 0.026 | [7] -0.316 | saracatinib 0.026 | sotrastaurin -0.171 | alvocidib -0.028 | Tubastatin A -0.001 | [8] -0.071 | defactinib -0.042 | rucaparib -0.049 | [9] -0.054 | encorafenib 0.196 | [10] -0.022
active: volasertib -0.671

WRB (UniProt O00258)
inactive: [1] 0.011 | volasertib 0.057 | [2] -0.071 | epoxomicin -0.059 | [3] -0.021 | [4] -0.02 | [5] -0.024 | rosiglitazone -0.025 | [6] 0.029 | [7] -0.016 | saracatinib -0.007 | sotrastaurin 0.075 | alvocidib 0.034 | Tubastatin A -0.051 | [8] -0.048 | defactinib 0.073 | rucaparib -0.003 | [9] -0.014 | encorafenib -0.057 | [10] 0.023

XPO5 (UniProt Q9HAV4)
inactive: [1] -0.122 | [2] 0.063 | epoxomicin 0.073 | [3] 0.01 | [4] -0.04 | [5] 0.018 | rosiglitazone 0.035 | [6] -0.027 | saracatinib 0 | sotrastaurin -0.087 | alvocidib -0.102 | Tubastatin A -0.03 | [8] 0.008 | defactinib -0.142 | rucaparib -0.028 | [9] 0.026 | encorafenib 0.054 | [10] -0.004
active: volasertib -0.263 | [7] -0.302

TMEM161B (UniProt Q8NDZ6)
Chain of UniProt Q8NDZ6 (Q8NDZ6 whole entry, looked up): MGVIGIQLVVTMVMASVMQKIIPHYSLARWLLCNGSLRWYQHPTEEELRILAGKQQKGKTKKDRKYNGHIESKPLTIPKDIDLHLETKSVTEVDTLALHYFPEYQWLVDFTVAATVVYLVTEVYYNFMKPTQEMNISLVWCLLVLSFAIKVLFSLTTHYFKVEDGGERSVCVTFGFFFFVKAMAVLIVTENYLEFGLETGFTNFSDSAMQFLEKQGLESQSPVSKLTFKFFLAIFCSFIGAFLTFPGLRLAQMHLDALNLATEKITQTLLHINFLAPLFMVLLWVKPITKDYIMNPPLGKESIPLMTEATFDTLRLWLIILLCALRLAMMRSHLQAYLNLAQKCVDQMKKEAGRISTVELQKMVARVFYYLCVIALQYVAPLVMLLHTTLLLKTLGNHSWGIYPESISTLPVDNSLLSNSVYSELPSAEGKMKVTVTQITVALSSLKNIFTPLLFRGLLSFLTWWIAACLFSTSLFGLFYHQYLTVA
inactive: [1] -0.028 | volasertib -0.038 | [2] 0.062 | epoxomicin 0.058 | [3] 0.01 | [4] 0.02 | [5] 0.079 | rosiglitazone 0.028 | [6] -0.068 | [7] -0.186 | saracatinib 0.048 | sotrastaurin 0.037 | alvocidib -0.037 | Tubastatin A -0.007 | [8] -0.043 | defactinib -0.061 | rucaparib 0.013 | [9] -0.049 | encorafenib -0.023 | [10] -0.05

TMEM189-UBE2V1 (UniProt I3L0A0)
inactive: [1] 0.054 | volasertib 0.056 | [2] -0.137 | epoxomicin -0.023 | [3] -0.003 | [4] 0.048 | [5] 0 | rosiglitazone 0.04 | [6] -0.035 | [7] -0.009 | saracatinib 0.041 | sotrastaurin 0.157 | alvocidib 0.016 | Tubastatin A -0.007 | [8] -0.004 | defactinib -0.014 | rucaparib -0.059 | [9] -0.038 | encorafenib 0 | [10] 0.018

VTA1 (UniProt Q9NP79)
Chain of UniProt Q9NP79 (Q9NP79 whole entry, looked up): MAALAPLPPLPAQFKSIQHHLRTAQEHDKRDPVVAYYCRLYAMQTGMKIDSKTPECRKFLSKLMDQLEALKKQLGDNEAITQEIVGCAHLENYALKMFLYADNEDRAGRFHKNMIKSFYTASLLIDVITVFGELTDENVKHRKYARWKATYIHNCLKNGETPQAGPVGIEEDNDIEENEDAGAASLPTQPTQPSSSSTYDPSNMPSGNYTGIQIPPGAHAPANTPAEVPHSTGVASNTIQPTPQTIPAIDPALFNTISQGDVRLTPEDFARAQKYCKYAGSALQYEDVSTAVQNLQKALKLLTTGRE
inactive: [1] -0.172 | [2] 0.06 | epoxomicin 0.024 | [3] 0.026 | [4] -0.045 | [5] 0.048 | rosiglitazone 0.016 | [6] -0.041 | [7] -0.079 | saracatinib 0.028 | sotrastaurin -0.022 | alvocidib -0.081 | Tubastatin A -0.046 | [8] 0.045 | defactinib -0.029 | rucaparib 0.011 | [9] -0.011 | encorafenib 0.023 | [10] -0.033
active: volasertib -0.291

WDR61 (UniProt Q9GZS3)
active: [7] -0.247
inactive: [1] 0.067 | volasertib 0.102 | [2] 0.035 | epoxomicin -0.029 | [3] 0.011 | [4] 0.035 | [5] -0.011 | rosiglitazone 0.095 | [6] -0.066 | saracatinib -0.011 | sotrastaurin 0.064 | alvocidib -0.051 | Tubastatin A -0.011 | [8] -0.005 | defactinib -0.012 | rucaparib -0.012 | [9] -0.007 | encorafenib -0.028 | [10] 0.031

TRAPPC8 (UniProt Q9Y2L5)
active: volasertib -0.287
inactive: [1] -0.092 | [2] 0.077 | epoxomicin 0.033 | [3] -0.023 | [4] -0.073 | [5] 0.015 | rosiglitazone 0.059 | [6] 0.04 | [7] -0.099 | saracatinib -0.017 | sotrastaurin -0.044 | alvocidib -0.055 | Tubastatin A -0.004 | [8] 0.014 | defactinib -0.104 | rucaparib 0.074 | [9] 0.008 | encorafenib 0.032 | [10] -0.032

WASH2P (UniProt Q6VEQ5)
inactive: [1] -0.071 | volasertib -0.163 | [2] 0.024 | epoxomicin 0 | [3] 0.002 | [4] 0.037 | [5] 0.021 | rosiglitazone 0.033 | [6] 0.012 | [7] -0.067 | saracatinib 0.009 | sotrastaurin -0.08 | alvocidib -0.018 | Tubastatin A -0.059 | [8] 0.02 | defactinib -0.004 | rucaparib -0.011 | [9] -0.037 | encorafenib 0.004 | [10] 0.007

WARS2 (UniProt Q9UGM6)
Chain of UniProt Q9UGM6 (Q9UGM6 whole entry, looked up): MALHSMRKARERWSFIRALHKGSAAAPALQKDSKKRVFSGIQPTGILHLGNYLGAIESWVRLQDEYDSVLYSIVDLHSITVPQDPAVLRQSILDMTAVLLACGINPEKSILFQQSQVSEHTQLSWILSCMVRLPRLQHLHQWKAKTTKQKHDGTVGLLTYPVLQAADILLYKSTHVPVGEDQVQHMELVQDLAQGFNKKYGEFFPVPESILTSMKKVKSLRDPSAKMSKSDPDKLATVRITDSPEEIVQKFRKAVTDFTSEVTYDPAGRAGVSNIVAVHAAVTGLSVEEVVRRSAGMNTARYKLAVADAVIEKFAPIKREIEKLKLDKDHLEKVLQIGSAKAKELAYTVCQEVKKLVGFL
inactive: [1] -0.07 | [2] 0.099 | epoxomicin 0.016 | [3] 0.043 | [4] -0.03 | [5] 0.043 | rosiglitazone 0.074 | [6] -0.055 | [7] -0.099 | saracatinib -0.037 | sotrastaurin 0.014 | alvocidib -0.08 | Tubastatin A -0.04 | [8] 0.018 | defactinib -0.065 | rucaparib 0.04 | [9] 0.006 | encorafenib -0.011 | [10] -0.057
active: volasertib -0.323
